Results filed as inconclusive are left out. A number with no mark means an inactive call. Calls of active or inactive are those of the source. Calls come from the whole dose curve; as a rule, active = well fitted curve in the direction sought with a large enough effect; inconclusive = small, poorly fitted or top-dose-only effect, or another doubt; inactive = no such curve, though single readings can be large; an effect the other way counts as inactive or inconclusive.

A short description of one assay: qHTS of pediatric cancer cell lines to identify multiple opportunities for drug repurposing: Confirmatory screen for BT-37 cells (AID 1347117).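 For activity change, negative = cytotoxic: plate controls were DMSO for no effect and bortezomib for full effect.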 Note: potency is the fitted concentration of half-maximal effect.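 Note: viability measured after 48 h of compound exposure; nearly all actives have a fitted effect of over 55% in size.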 The settings on record: BT-37 pediatric cancer cells, viability; series mostly up to 45.9 µM; activity change, negative = cytotoxic: at the top concentration. An outline of the steps: (§1)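 Cells (500-1,000/well) in growth media were settled 5 h at 37 degrees C, then given compounds for 48 h. Viability was read as CellTiter-Glo luminescence. Primary runs used MIPE at 11 points (0.78 nM-46 µM) and NPC at 8 points (0.59 nM-46 µM); follow-ups used 11 points.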
`O=C(O)CN1C(=O)c2cccc3cccc(c23)C1=O`: the Potency is 18.5 µM (active).

As to `O=C1N=C(O)CN1/N=C/c1ccc(-c2ccc([N+](=O)[O-])cc2)o1`, the “activity change, negative = cytotoxic” value was -18.5%.

As for `CCN(CC)CCNC(=O)c1cc(Cl)c(N)cc1OC`, the “activity change, negative = cytotoxic” value was -6%.

For the compound `C[C@@H]1C[C@H]2[C@@H]3C[C@H](F)C4=CC(=O)C=C[C@]4(C)[C@@]3(F)[C@@H](O)C[C@]2(C)[C@@]1(O)C(=O)CO`, the “activity change, negative = cytotoxic” value was -17.7%.

As for `O=c1cc[nH]c(=S)[nH]1`, the “activity change, negative = cytotoxic” value was -4.33%.

For `C[C@](N)(Cc1ccc(O)cc1)C(=O)O`, the activity change, negative = cytotoxic was -10.9% [at 5.01 µM].

For the compound `CCCCC/C(C=O)=C\c1ccccc1`, the Potency was 14.7 µM (active).

The nature of another assay: qHTS of pediatric cancer cell lines to identify multiple opportunities for drug repurposing: Confirmatory screen for TC32 cells (AID 1347118). For activity change, negative = cytotoxicity: % is set by controls: 0 for no effect and ±100 for the full control effect.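 Note: cells exposed to compound for 48 h before the read; nearly all actives have a fitted effect of over 65% in size.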 Note: potency is the fitted concentration of half-maximal effect. The settings on record: TC32 Ewing sarcoma cells viability qHTS; series mostly up to 5.01 µM; activity change, negative = cytotoxicity: at the top concentration. An outline of the steps: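 TC32 cells, 500-1,000/well in growth medium, compound-treated 48 h at 37 °C; viability from CellTiter-Glo luminescence. Primary screen: MIPE 11-point (0.78 nM–46 µM final), NPC 8-point (0.59 nM–46 µM final); confirmatory at 11-point dilutions.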
Consider `Cc1ccc2nc(N)[nH]c(=O)c2c1Sc1ccncc1`, for which the Potency was 3.29 µM (active).

As to `O=C(O)CN1C(=O)c2cccc3cccc(c23)C1=O`, the Potency was 3.29 µM (active).

Consider `O=C1N=C(O)CN1/N=C/c1ccc(-c2ccc([N+](=O)[O-])cc2)o1`, for which the “activity change, negative = cytotoxicity” value is -13.9% [at 45.9 µM].

For the compound `C[C@@H]1C[C@H]2[C@@H]3C[C@H](F)C4=CC(=O)C=C[C@]4(C)[C@@]3(F)[C@@H](O)C[C@]2(C)[C@@]1(O)C(=O)CO`, the Potency was 23.3 µM (active).

As to `O=c1cc[nH]c(=S)[nH]1`, the Potency is 9.27 µM (active).

As for `C[C@](N)(Cc1ccc(O)cc1)C(=O)O`, the “activity change, negative = cytotoxicity” value is -8.96%.

In the case of `CCCCC/C(C=O)=C\c1ccccc1`, the Potency was 6.57 µM (active).

The nature of another assay: qHTS of pediatric cancer cell lines to identify multiple opportunities for drug repurposing: Confirmatory screen for MG 63 (6-TG R) cells (AID 1347119).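 For activity change, negative = cytotoxicity: plate controls were DMSO neutral control for no effect and bortezomib for full effect.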 Note: nearly all actives have a fitted effect of over 55% in size. Note: potency is the fitted concentration of half-maximal effect. As to conditions: MG-63 (6-TG resistant) osteosarcoma viability; series mostly up to 45.9 µM; activity change, negative = cytotoxicity: at the top concentration. An outline of the steps:
as §1
As to `O=C(O)CN1C(=O)c2cccc3cccc(c23)C1=O`, the Potency was 20.8 µM (active).

In the case of `O=C1N=C(O)CN1/N=C/c1ccc(-c2ccc([N+](=O)[O-])cc2)o1`, the “activity change, negative = cytotoxicity” value was 18.5%.

`CCN(CC)CCNC(=O)c1cc(Cl)c(N)cc1OC`: the “activity change, negative = cytotoxicity” value was 10.9%.

For `C[C@@H]1C[C@H]2[C@@H]3C[C@H](F)C4=CC(=O)C=C[C@]4(C)[C@@]3(F)[C@@H](O)C[C@]2(C)[C@@]1(O)C(=O)CO`, the “activity change, negative = cytotoxicity” value was 0.928%.

Take `O=c1cc[nH]c(=S)[nH]1`: the “activity change, negative = cytotoxicity” value is -24.5%.

With `C[C@](N)(Cc1ccc(O)cc1)C(=O)O`, the activity change, negative = cytotoxicity is 15.9% [at 5.01 µM].

For the compound `CCCCC/C(C=O)=C\c1ccccc1`, the “activity change, negative = cytotoxicity” value was -15.4%.

The next assay is described as follows: qHTS of pediatric cancer cell lines to identify multiple opportunities for drug repurposing: Confirmatory screen for control Hh wild type fibroblast cells (AID 1347121).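 Note: plate controls were DMSO for no effect and bortezomib for full effect; nearly all actives have a fitted effect of over 70% in size.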 The settings on record: viability qHTS; series mostly up to 45.9 µM; activity, negative = cytotoxic: at the top concentration. An outline of the steps:
as §1
With `O=C(O)CN1C(=O)c2cccc3cccc(c23)C1=O`, the “activity, negative = cytotoxic” value is 7.18%.

As for `O=C1N=C(O)CN1/N=C/c1ccc(-c2ccc([N+](=O)[O-])cc2)o1`, the “activity, negative = cytotoxic” value is 14.1%.

For the compound `CCN(CC)CCNC(=O)c1cc(Cl)c(N)cc1OC`, the “activity, negative = cytotoxic” value is 13.2%.

Consider `C[C@@H]1C[C@H]2[C@@H]3C[C@H](F)C4=CC(=O)C=C[C@]4(C)[C@@]3(F)[C@@H](O)C[C@]2(C)[C@@]1(O)C(=O)CO`, for which the “activity, negative = cytotoxic” value is -0.183%.

Turning to `C[C@](N)(Cc1ccc(O)cc1)C(=O)O`, the activity, negative = cytotoxic is -2.45% [at 5.01 µM].

`CCCCC/C(C=O)=C\c1ccccc1`: the “activity, negative = cytotoxic” value was -1.03%.

The next assay is described as follows: qHTS of pediatric cancer cell lines to identify multiple opportunities for drug repurposing: Confirmatory screen for U-2 OS cells (AID 1347122).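 For activity change, negative = cytotoxicity: plate controls were DMSO for no effect and bortezomib for full effect.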 Note: nearly all actives have a fitted effect of over 65% in size. As to conditions: U-2 OS osteosarcoma cell viability; series mostly up to 45.9 µM; activity change, negative = cytotoxicity: at the top concentration. The method in brief: as §1
Consider `Cc1ccc2nc(N)[nH]c(=O)c2c1Sc1ccncc1`, for which the “activity change, negative = cytotoxicity” value is 44.3%.

On to `O=C(O)CN1C(=O)c2cccc3cccc(c23)C1=O`, for which the “activity change, negative = cytotoxicity” value was -13.8%.

As to `O=C1N=C(O)CN1/N=C/c1ccc(-c2ccc([N+](=O)[O-])cc2)o1`, the “activity change, negative = cytotoxicity” value is 1.15%.

Consider `CCN(CC)CCNC(=O)c1cc(Cl)c(N)cc1OC`, for which the “activity change, negative = cytotoxicity” value was 4.59%.

On to `C[C@@H]1C[C@H]2[C@@H]3C[C@H](F)C4=CC(=O)C=C[C@]4(C)[C@@]3(F)[C@@H](O)C[C@]2(C)[C@@]1(O)C(=O)CO`, for which the “activity change, negative = cytotoxicity” value was 13.4%.

On to `O=c1cc[nH]c(=S)[nH]1`, for which the “activity change, negative = cytotoxicity” value was 2%.

Take `C[C@](N)(Cc1ccc(O)cc1)C(=O)O`: the activity change, negative = cytotoxicity is 3.67% [at 5.01 µM].

Take `CCCCC/C(C=O)=C\c1ccccc1`: the result was inactive.

The next assay can be described thus: qHTS of pediatric cancer cell lines to identify multiple opportunities for drug repurposing: Confirmatory screen for Rh41 cells (AID 1347123).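 Note: 48 h compound exposure; plate controls were DMSO for no effect and bortezomib for full effect; nearly all actives have a fitted effect of over 60% in size.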 As to conditions: Rh41 rhabdomyosarcoma cells, viability/cytotoxicity qHTS; series mostly up to 45.9 µM; activity change, negative = cytotoxic: at the top concentration. An outline of the steps:
as §1
In the case of `O=C(O)CN1C(=O)c2cccc3cccc(c23)C1=O`, the “activity change, negative = cytotoxic” value was -11.7%.

`CCN(CC)CCNC(=O)c1cc(Cl)c(N)cc1OC`: the “activity change, negative = cytotoxic” value is -8.45%.

For `C[C@@H]1C[C@H]2[C@@H]3C[C@H](F)C4=CC(=O)C=C[C@]4(C)[C@@]3(F)[C@@H](O)C[C@]2(C)[C@@]1(O)C(=O)CO`, the “activity change, negative = cytotoxic” value is -7.25%.

In the case of `O=c1cc[nH]c(=S)[nH]1`, the “activity change, negative = cytotoxic” value was 0%.

Regarding `C[C@](N)(Cc1ccc(O)cc1)C(=O)O`, the activity change, negative = cytotoxic was 0% [at 5.01 µM].

The nature of another assay: qHTS of pediatric cancer cell lines to identify multiple opportunities for drug repurposing: Confirmatory screen for RD cells (AID 1347124). For activity change, negative = cytotoxic: % is set by controls: 0 for no effect and ±100 for the full control effect.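 Note: cells exposed to compound for 48 h before viability readout; nearly all actives have a fitted effect of over 65% in size.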 Note: potency is the fitted concentration of half-maximal effect. As to conditions: RD rhabdomyosarcoma cell viability; series mostly up to 45.9 µM; activity change, negative = cytotoxic: at the top concentration. An excerpt: Drug repurposing or repositioning has been offered as a strategy for drug development in oncology programs. This approach has special potential for childhood cancers and other rare or orphan diseases, where the expected return on new drug development has been a disincentive to pharmaceuticals.
In this project we exploit the poly-pharmacology of drugs to discover new indications via phenotypic screening of a panel of 19 well-characterized cell lines derived from solid tumors seen in children and adolescents. The goal is to identify approved drugs with previously unrecognized anticancer properties that has the potential to reveal new mechanisms and biological processes involved in carcinogenesis or drug resistance. We employed a titration-based paradigm (quantitative high-throughput screening or qHTS), where all compounds were tested at multiple concentrations for their effect on cell viability. Concentration-response curves (CRCs) were derived directly from the primary screen, and both potency and efficacy values were used to identify compounds with robust bioactivity profiles. We screened the NIH Chemical Genomics Center (NCGC) Pharmaceutical Collection (NPC) and Mechanism Interrogation Plate (MIPE) small molecule collections of approved and investigational compounds against these cell lines; and measured metabolically active cells after 48 hours of compound treatment as a proxy for cell viability.
Assay Submitter: Nathalia J. Martinez, National Center for Advancing Translational Sciences, National Institutes of Health, Rockville, MD, USA; email: natalia.martinez@nih.gov
[1] Shen, M et al. Quantitative high-throughput phenotypic screening of pediatric cancer cell lines identifies multiple opportunities for drug repurposing. Oncotarget 2017 Dec 19;9(4):4758-4772. PMID 29435139.
The cells were obtained from University of North Carolina (UNC), Pediatric Preclinical Testing Program (PPT), and Coriell Institute (CI).
qHTS cell viability assay:
Cells were assayed in growth media at a density of 500-1,000 cells/well. Five microliters of cells were dispensed into 1,536-well, white, solid-bottom, TC-treated plates (Greiner Bio One) using a multidrop dispenser and incubated at 37 degrees C, 5% CO2, under a humidified atmosphere for 5 hours. Twenty-three nanoliters of compounds and controls (neutral control DMSO or positive control bortezomib at final concentration of 2.3 µM) were subsequently transferred by Kalypsys pintool. For primary screens, the MIPE collection was tested at 11-point dilutions (final concentrations range from 0.78 nM to 46 µM) and the NPC collection at 8-point dilutions (final concentrations range from 0.59 nM to 46 µM). Compounds tested in follow-up screens were assayed at 11-point dilutions. Cells were incubated for 48 hours, followed by addition of 3 µL of CellTiter-Glo (Promega). After a 15 min incubation at room temperature, samples were analyzed for luminescence intensity using a ViewLux High-throughput CCD imager equipped with clear filters.
For `Cc1ccc2nc(N)[nH]c(=O)c2c1Sc1ccncc1`, the “activity change, negative = cytotoxic” value was 4.08%.

For the compound `O=C(O)CN1C(=O)c2cccc3cccc(c23)C1=O`, the Potency is 3.69 µM (active).

Consider `O=C1N=C(O)CN1/N=C/c1ccc(-c2ccc([N+](=O)[O-])cc2)o1`, for which the “activity change, negative = cytotoxic” value is 9.54%.

In the case of `CCN(CC)CCNC(=O)c1cc(Cl)c(N)cc1OC`, the “activity change, negative = cytotoxic” value is -0.795%.

Consider `C[C@@H]1C[C@H]2[C@@H]3C[C@H](F)C4=CC(=O)C=C[C@]4(C)[C@@]3(F)[C@@H](O)C[C@]2(C)[C@@]1(O)C(=O)CO`, for which the “activity change, negative = cytotoxic” value is 10.2%.

As to `O=c1cc[nH]c(=S)[nH]1`, the “activity change, negative = cytotoxic” value is 9.14%.

As to `C[C@](N)(Cc1ccc(O)cc1)C(=O)O`, the activity change, negative = cytotoxic is 10.4% [at 5.01 µM].

For `CCCCC/C(C=O)=C\c1ccccc1`, the “activity change, negative = cytotoxic” value is 10.5%.

A short description of another assay: qHTS of pediatric cancer cell lines to identify multiple opportunities for drug repurposing: Confirmatory screen for Rh18 cells (AID 1347125). Note: % is set by controls: 0 for no effect and ±100 for the full control effect; nearly all actives have a fitted effect of over 55% in size. The settings on record: Rh18 rhabdomyosarcoma cells, viability; series mostly up to 45.9 µM; activity change, negative = cytotoxic: at the top concentration. The method in brief: as §1
For `Cc1ccc2nc(N)[nH]c(=O)c2c1Sc1ccncc1`, the “activity change, negative = cytotoxic” value is -8.47%.

With `O=C1N=C(O)CN1/N=C/c1ccc(-c2ccc([N+](=O)[O-])cc2)o1`, the “activity change, negative = cytotoxic” value was -2.21%.

For the compound `CCN(CC)CCNC(=O)c1cc(Cl)c(N)cc1OC`, the “activity change, negative = cytotoxic” value was 2.64%.

In the case of `C[C@@H]1C[C@H]2[C@@H]3C[C@H](F)C4=CC(=O)C=C[C@]4(C)[C@@]3(F)[C@@H](O)C[C@]2(C)[C@@]1(O)C(=O)CO`, the “activity change, negative = cytotoxic” value was -12.1%.

Turning to `O=c1cc[nH]c(=S)[nH]1`, the “activity change, negative = cytotoxic” value was 2.97%.

As for `C[C@](N)(Cc1ccc(O)cc1)C(=O)O`, the activity change, negative = cytotoxic is 0.623% [at 5.01 µM].
